# Legend:
# Experiment in all cases: DAPPL (digital affinity profiling via proximity ligation, sequencing); 10 mM Tris-HCl pH 7.5, 50 mM NaCl, 1 mM DTT, 4% glycerol, room temperature, 30 min; GST-TFs on glutathione beads, 16-mer random dsDNA library, 0.1% formaldehyde crosslink after washing; high values mean tight binding
# FEV = biological target: T1, FEV (Homo sapiens, UniProt Q99581 1-238); conditions: protein: recombinant; tags: N-terminal GST; dsDNA, one strand shown
# T1 sequence: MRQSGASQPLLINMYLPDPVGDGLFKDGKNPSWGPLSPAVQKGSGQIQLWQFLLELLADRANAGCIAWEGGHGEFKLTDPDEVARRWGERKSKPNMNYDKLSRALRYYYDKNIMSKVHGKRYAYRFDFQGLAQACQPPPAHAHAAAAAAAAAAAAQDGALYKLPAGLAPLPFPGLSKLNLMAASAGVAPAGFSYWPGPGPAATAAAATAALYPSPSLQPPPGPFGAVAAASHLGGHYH
# Outline: (§1)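 Binding signal is each hexamer's read frequency for a factor divided by its frequency in the tag-only sample. The factors were GST-fused human transcription factors from yeast, captured on glutathione beads, DNA-barcoded and pooled with that sample. Pools were incubated with 200 nmole of a random double-stranded 16-mer DNA library in Tris/NaCl/DTT/glycerol buffer at room temperature for 30 min, then washed, crosslinked with 0.1% formaldehyde, proximity-ligated with BsaI/T4 ligase (1 h, 37 °C), PCR-amplified and sequenced on an Illumina NextSeq500.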
# ETV5 = ETV5 (Homo sapiens, UniProt P41161 1-510); conditions: protein: recombinant; tags: N-terminal GST; dsDNA, one strand shown
# Sequence of ETV5 (P41161 whole entry): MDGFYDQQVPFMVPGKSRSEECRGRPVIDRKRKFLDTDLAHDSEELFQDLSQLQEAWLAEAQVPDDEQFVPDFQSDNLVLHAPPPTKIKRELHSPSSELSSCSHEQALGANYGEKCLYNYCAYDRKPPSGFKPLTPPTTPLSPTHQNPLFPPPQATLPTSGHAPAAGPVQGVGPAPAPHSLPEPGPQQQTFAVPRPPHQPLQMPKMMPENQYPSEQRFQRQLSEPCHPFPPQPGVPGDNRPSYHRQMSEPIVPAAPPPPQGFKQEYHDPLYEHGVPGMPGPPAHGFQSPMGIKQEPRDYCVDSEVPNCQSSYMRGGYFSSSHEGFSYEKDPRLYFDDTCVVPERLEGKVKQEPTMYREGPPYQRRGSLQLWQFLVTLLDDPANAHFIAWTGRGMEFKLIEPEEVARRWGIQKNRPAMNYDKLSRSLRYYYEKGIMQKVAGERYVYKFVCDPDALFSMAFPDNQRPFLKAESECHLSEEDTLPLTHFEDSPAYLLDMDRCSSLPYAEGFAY
# Outline: as §1
# HSF1 = HSF1 (Homo sapiens, UniProt Q00613 1-529); conditions: protein: recombinant; tags: N-terminal GST; chain copies: 3; dsDNA, one strand shown
# Sequence of HSF1 (Q00613 whole entry): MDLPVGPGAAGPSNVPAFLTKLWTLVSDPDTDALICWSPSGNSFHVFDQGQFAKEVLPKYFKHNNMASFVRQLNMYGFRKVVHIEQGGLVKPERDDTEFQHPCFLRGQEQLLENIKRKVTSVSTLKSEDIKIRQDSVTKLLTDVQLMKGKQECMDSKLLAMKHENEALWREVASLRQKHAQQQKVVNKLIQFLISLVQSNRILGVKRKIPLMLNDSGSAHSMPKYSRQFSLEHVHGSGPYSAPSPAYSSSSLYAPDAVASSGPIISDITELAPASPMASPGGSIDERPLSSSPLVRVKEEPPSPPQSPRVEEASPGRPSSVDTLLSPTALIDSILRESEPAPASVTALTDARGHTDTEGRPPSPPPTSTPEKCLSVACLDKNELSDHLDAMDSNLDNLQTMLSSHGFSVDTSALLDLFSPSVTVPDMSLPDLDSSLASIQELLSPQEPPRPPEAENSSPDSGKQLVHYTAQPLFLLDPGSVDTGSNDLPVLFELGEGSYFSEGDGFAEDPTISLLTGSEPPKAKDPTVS
# Outline: as §1
# SPIC = biological target: T2, SPIC (Homo sapiens, UniProt Q8N5J4 1-248); conditions: protein: recombinant; tags: N-terminal GST; dsDNA, one strand shown
# T2 sequence: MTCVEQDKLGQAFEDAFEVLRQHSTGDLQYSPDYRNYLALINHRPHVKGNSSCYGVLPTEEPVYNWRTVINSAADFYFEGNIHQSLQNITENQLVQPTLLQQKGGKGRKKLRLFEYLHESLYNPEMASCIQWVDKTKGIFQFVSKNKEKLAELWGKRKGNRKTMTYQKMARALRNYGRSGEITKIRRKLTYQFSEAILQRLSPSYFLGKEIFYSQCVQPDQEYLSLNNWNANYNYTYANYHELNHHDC
# Outline: as §1
# ELF4 = ELF4 (Homo sapiens, UniProt Q99607 1-663); conditions: protein: recombinant; tags: N-terminal GST; dsDNA, one strand shown
# Sequence of ELF4 (Q99607 whole entry): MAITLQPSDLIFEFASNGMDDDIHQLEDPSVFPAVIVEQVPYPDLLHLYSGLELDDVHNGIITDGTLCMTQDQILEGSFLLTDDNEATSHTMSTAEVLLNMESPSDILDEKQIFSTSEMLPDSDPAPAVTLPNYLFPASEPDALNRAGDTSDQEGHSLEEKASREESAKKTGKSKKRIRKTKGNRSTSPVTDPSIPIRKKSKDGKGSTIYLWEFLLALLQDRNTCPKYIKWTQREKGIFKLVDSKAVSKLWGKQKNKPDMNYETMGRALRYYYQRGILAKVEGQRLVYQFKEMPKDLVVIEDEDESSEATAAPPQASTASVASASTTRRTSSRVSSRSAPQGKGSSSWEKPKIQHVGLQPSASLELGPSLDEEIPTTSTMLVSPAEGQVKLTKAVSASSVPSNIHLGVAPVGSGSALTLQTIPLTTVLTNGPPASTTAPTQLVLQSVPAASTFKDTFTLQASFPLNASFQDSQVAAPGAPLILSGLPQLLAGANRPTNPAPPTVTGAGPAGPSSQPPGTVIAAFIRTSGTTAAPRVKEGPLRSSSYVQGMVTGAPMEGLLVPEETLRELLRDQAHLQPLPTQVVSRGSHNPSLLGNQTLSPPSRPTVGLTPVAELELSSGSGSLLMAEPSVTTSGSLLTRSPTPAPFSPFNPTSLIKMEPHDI
# Outline: as §1
# ELK4 = biological target: T3, ELK4 (Homo sapiens, UniProt P28324-2 1-405); conditions: protein: recombinant; tags: N-terminal GST; dsDNA, one strand shown
# T3 sequence: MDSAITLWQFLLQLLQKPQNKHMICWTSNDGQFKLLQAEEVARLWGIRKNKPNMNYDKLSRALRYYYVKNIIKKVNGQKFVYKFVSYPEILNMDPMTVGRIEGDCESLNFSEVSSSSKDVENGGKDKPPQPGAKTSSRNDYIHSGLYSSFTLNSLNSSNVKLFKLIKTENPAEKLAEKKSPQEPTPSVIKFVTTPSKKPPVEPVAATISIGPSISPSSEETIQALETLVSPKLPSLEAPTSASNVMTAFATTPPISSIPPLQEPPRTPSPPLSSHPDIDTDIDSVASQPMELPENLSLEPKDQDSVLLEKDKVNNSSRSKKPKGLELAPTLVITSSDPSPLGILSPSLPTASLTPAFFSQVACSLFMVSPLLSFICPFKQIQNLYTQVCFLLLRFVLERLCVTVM
# Outline: as §1
# ETV2 = biological target: T4, ETV2 (Homo sapiens, UniProt O00321 1-342); conditions: protein: recombinant; tags: N-terminal GST; dsDNA, one strand shown
# T4 sequence: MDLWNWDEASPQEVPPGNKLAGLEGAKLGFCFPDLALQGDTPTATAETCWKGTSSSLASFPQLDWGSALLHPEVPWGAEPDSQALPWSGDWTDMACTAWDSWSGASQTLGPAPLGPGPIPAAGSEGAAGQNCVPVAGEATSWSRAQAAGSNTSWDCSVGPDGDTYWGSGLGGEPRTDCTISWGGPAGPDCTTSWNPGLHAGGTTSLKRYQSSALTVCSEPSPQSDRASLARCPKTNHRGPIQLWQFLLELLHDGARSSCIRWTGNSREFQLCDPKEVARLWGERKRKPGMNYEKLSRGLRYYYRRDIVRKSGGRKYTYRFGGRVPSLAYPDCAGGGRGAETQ
# Outline: as §1
# ELF3 = biological target: T5, ELF3 (Homo sapiens, UniProt P78545 1-371); conditions: protein: recombinant; tags: N-terminal GST; dsDNA, one strand shown
# T5 sequence: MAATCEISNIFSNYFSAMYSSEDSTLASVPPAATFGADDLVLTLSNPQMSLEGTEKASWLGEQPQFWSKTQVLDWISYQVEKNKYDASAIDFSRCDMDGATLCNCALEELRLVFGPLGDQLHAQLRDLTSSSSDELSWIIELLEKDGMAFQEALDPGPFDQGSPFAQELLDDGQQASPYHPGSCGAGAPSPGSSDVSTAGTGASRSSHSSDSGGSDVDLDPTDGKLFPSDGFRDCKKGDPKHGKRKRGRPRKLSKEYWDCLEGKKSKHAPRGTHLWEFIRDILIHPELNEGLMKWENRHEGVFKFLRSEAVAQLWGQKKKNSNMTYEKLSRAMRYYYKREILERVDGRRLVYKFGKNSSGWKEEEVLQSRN
# Outline: as §1
# CRX = CRX (Homo sapiens, UniProt O43186 1-299); conditions: protein: recombinant; tags: N-terminal GST; dsDNA, one strand shown
# Sequence of CRX (O43186 whole entry): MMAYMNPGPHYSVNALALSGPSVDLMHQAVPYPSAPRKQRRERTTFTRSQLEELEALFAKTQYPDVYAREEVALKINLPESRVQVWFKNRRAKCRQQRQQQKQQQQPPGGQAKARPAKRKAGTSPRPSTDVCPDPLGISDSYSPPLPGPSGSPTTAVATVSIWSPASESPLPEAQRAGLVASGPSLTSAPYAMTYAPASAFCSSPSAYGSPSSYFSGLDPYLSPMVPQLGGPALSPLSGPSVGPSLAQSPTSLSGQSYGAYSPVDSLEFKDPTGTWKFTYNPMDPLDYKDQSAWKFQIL
# Outline: as §1
# ETV1 = ETV1 (Homo sapiens, UniProt P50549 1-477); conditions: protein: recombinant; tags: N-terminal GST; dsDNA, one strand shown
# Sequence of ETV1 (P50549 whole entry): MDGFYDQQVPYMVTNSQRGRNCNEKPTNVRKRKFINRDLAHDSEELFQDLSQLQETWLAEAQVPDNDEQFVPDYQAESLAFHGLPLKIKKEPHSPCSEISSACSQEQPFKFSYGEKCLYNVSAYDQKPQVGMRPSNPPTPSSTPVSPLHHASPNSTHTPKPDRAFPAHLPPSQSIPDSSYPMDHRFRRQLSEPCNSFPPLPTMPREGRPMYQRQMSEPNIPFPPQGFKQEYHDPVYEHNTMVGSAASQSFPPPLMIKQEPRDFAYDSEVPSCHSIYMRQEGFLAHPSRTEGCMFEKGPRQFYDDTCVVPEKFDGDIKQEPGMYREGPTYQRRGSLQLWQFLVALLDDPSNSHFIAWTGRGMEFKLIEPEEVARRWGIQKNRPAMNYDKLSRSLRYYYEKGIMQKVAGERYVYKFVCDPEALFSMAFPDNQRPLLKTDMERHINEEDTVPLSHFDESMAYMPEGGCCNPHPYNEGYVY
# Outline: as §1
# ERF = biological target: T6, ERF (Homo sapiens, UniProt P50548 1-548); conditions: protein: recombinant; tags: N-terminal GST; dsDNA, one strand shown
# T6 sequence: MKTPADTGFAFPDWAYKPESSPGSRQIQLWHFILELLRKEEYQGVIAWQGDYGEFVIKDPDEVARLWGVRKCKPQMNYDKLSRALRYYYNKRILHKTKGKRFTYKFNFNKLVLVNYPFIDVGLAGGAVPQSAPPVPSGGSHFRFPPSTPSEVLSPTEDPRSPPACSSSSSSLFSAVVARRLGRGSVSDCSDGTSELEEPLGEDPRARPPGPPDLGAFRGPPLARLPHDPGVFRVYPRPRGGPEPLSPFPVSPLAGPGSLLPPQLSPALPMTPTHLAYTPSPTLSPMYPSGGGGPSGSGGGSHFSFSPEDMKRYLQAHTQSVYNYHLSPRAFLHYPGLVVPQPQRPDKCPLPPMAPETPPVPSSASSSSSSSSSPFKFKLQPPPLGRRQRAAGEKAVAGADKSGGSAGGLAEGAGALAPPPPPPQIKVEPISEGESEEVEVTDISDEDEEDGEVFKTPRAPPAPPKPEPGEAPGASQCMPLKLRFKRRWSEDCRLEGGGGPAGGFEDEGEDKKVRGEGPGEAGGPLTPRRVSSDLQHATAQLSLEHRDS
# Outline: as §1
# ETV3L = biological target: T7, ETV3L (Homo sapiens, UniProt Q6ZN32 1-361); conditions: protein: recombinant; tags: N-terminal GST; dsDNA, one strand shown
# T7 sequence: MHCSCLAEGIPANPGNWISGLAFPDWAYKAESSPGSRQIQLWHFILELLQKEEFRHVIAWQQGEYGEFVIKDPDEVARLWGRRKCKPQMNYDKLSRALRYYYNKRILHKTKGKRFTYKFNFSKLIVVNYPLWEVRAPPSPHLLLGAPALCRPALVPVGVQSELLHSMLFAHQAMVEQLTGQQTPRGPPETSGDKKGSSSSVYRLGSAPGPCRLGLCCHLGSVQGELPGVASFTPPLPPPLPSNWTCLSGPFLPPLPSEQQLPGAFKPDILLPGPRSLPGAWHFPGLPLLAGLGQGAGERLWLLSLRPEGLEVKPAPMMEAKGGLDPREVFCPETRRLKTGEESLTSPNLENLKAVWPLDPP
# Outline: as §1
# ETS2 = biological target: T8, ETS2 (Homo sapiens, UniProt P15036 1-469); conditions: protein: recombinant; tags: N-terminal GST; dsDNA, one strand shown
# T8 sequence: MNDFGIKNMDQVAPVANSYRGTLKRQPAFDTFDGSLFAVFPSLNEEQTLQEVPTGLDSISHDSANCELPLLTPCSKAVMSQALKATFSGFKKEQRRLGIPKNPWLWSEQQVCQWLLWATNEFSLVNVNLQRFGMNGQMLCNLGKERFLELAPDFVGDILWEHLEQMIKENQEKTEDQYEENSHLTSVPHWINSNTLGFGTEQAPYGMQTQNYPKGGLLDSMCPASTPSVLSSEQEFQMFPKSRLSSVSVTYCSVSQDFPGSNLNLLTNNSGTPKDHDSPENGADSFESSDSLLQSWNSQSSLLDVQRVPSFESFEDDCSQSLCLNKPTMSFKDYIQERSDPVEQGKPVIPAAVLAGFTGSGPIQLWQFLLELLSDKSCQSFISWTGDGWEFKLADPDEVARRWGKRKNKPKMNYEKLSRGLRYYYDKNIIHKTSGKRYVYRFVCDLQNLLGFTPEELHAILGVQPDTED
# Outline: as §1
# SPDEF = biological target: T9, SPDEF (Homo sapiens, UniProt O95238 1-335); conditions: protein: recombinant; tags: N-terminal GST; dsDNA, one strand shown
# T9 sequence: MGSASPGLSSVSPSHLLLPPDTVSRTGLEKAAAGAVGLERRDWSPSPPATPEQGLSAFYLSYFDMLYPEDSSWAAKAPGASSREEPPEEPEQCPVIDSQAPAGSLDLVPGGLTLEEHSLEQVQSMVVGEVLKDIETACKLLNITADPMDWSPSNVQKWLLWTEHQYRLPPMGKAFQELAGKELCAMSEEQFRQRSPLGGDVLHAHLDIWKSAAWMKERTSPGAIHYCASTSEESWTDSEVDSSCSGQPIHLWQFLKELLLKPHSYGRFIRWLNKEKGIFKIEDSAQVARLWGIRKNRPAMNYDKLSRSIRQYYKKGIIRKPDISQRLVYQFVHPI
# Outline: as §1
# ETV7 = biological target: T10, ETV7 (Homo sapiens, UniProt Q9Y603 1-341); conditions: protein: recombinant; tags: N-terminal GST; dsDNA, one strand shown
# T10 sequence: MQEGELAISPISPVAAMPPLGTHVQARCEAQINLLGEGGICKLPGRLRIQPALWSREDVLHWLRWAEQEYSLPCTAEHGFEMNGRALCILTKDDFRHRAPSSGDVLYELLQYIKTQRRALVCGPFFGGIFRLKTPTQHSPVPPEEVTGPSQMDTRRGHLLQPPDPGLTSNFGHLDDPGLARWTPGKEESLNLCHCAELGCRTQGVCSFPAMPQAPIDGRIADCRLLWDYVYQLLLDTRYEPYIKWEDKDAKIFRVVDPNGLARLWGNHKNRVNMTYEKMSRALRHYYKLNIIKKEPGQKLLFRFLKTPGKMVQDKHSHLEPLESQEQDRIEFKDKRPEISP
# Outline: as §1
# ELF5 = biological target: T11, ELF5 (Homo sapiens, UniProt Q9UKW6-2 1-255); conditions: protein: recombinant; tags: N-terminal GST; dsDNA, one strand shown
# T11 sequence: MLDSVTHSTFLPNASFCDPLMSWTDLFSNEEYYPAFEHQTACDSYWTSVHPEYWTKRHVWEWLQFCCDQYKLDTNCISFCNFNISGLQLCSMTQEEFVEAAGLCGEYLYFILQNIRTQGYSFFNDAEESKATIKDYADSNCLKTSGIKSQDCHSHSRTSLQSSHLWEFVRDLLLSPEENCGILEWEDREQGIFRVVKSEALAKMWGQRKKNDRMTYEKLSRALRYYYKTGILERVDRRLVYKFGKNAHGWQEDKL
# Outline: as §1
# ETV3 = biological target: T12, ETV3 (Homo sapiens, UniProt P41162-2 1-143); conditions: protein: recombinant; tags: N-terminal GST; dsDNA, one strand shown
# T12 sequence: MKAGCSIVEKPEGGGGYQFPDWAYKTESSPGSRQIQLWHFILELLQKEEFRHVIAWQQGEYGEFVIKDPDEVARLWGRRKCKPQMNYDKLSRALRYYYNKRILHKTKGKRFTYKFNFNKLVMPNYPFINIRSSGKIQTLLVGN
# Outline: as §1
# ETV6 = ETV6 (Homo sapiens, UniProt P41212 1-452); conditions: protein: recombinant; tags: N-terminal GST; dsDNA, one strand shown
# Sequence of ETV6 (P41212 whole entry): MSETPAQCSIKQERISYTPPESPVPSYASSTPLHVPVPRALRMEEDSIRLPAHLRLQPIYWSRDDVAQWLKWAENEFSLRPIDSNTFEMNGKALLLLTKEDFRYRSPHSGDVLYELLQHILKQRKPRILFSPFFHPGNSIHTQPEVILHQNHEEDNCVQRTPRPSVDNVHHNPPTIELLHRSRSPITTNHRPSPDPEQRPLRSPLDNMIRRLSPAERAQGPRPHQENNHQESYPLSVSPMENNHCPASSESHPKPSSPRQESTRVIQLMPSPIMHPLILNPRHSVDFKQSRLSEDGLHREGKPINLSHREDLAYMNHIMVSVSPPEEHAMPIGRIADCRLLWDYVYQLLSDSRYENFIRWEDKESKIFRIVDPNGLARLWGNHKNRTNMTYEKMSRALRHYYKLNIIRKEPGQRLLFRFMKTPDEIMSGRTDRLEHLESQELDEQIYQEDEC
# Outline: as §1
sequence,measurement,setting,value
GCTTTC,binding signal,FEV,"1.25 fold enrichment (6-mer frequency, TF over GST control)"
same,binding signal,ETV5,"1.24 fold enrichment (6-mer frequency, TF over GST control)"
same,binding signal,HSF1,"1.35 fold enrichment (6-mer frequency, TF over GST control)"
same,binding signal,SPIC,"1.06 fold enrichment (6-mer frequency, TF over GST control)"
same,binding signal,ELF4,"1.23 fold enrichment (6-mer frequency, TF over GST control)"
same,binding signal,ELK4,"1.26 fold enrichment (6-mer frequency, TF over GST control)"
same,binding signal,ETV2,"1.59 fold enrichment (6-mer frequency, TF over GST control)"
same,binding signal,ELF3,"1.47 fold enrichment (6-mer frequency, TF over GST control)"
same,binding signal,CRX,"1.33 fold enrichment (6-mer frequency, TF over GST control)"
same,binding signal,ETV1,"1.35 fold enrichment (6-mer frequency, TF over GST control)"
same,binding signal,ERF,"1.28 fold enrichment (6-mer frequency, TF over GST control)"
same,binding signal,ETV3L,"1.29 fold enrichment (6-mer frequency, TF over GST control)"
same,binding signal,ETS2,"1.24 fold enrichment (6-mer frequency, TF over GST control)"
same,binding signal,SPDEF,"1.18 fold enrichment (6-mer frequency, TF over GST control)"
same,binding signal,ETV7,"1.31 fold enrichment (6-mer frequency, TF over GST control)"
same,binding signal,ELF5,"1.23 fold enrichment (6-mer frequency, TF over GST control)"
same,binding signal,ETV3,"1.25 fold enrichment (6-mer frequency, TF over GST control)"
same,binding signal,ETV6,"1.23 fold enrichment (6-mer frequency, TF over GST control)"
